Laboratory results reported in PubChem BioAssay (NCATS).
Results filed as inconclusive are left out. The source made the active and inactive calls. Unless noted, the call rests on the fitted dose curve.

Experiments:
[1] = target: Lysosomal acid glucosylceramidase (Homo sapiens) (UniProt P04062); assay: Glucocerebrosidase-p2 (AID 348; in the data active means potency below about 10 µM; further: potency means the concentration at half of the fitted maximal effect); settings: purified GBA, blue fluorogenic substrate, 40 min
Sequence of Lysosomal acid glucosylceramidase (Homo sapiens) (P04062 whole entry, looked up): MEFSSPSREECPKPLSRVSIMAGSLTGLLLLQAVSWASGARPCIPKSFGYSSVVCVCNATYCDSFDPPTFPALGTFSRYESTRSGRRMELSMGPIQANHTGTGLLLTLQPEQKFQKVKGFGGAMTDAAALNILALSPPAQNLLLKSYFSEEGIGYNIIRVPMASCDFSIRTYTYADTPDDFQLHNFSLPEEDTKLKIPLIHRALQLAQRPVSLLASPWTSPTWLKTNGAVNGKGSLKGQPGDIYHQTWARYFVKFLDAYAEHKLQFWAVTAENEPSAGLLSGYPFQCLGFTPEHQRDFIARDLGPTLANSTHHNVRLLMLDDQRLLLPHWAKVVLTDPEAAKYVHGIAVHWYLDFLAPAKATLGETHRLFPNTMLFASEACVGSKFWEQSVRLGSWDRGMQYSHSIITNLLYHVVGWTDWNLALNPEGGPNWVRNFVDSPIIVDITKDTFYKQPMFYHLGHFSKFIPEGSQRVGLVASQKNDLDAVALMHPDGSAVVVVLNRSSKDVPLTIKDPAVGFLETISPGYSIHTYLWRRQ
In short: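 Compounds titrated from 0.6 nM upwards against 0.2 nM enzyme in pH 5.9 citric acid/KH2PO4, taurocholate, tween-20; blue fluorogenic substrate 80 uM, 40 min room temperature, stopped and read Ex 365/Em 440 for AC50.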

[2] = Stat Signaling Pathway (AID 446; active means well fitted curve in either direction with a large enough effect, not every such curve was filed as active;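 further: ME-180 cervical cancer cells given 40 pM IL-6 alongside compound; SIE-controlled beta-lactamase reporter measured as 460/530 nm FRET emission ratio; on the % scale 0 is the no-effect control and ±100 the full control effect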); settings: ME-180 SIE beta-lactamase reporter, IL-6 stimulated, 5 h; at 7.69 µM (top of the series) unless noted
In short: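 IL-6/STAT signaling read in ME-180 cells via an SIE beta-lactamase reporter. Stimulus was 40 pM IL-6 (its AC50) for 5 hrs, so both activation and inhibition register.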

[3] = target: Glucocorticoid receptor (Homo sapiens) (UniProt P04150); assay: GR-GFP Redistribution (AID 450;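 active means compounds whose dose series gives a full or clear partial fitted curve of increased nuclear translocation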; further: potency means the concentration at half of the fitted maximal effect); settings: U2OS GR-GFP nuclear translocation, laser cytometry, 2 h
Sequence of Glucocorticoid receptor (Homo sapiens) (P04150 whole entry, looked up, the tested form may be a part): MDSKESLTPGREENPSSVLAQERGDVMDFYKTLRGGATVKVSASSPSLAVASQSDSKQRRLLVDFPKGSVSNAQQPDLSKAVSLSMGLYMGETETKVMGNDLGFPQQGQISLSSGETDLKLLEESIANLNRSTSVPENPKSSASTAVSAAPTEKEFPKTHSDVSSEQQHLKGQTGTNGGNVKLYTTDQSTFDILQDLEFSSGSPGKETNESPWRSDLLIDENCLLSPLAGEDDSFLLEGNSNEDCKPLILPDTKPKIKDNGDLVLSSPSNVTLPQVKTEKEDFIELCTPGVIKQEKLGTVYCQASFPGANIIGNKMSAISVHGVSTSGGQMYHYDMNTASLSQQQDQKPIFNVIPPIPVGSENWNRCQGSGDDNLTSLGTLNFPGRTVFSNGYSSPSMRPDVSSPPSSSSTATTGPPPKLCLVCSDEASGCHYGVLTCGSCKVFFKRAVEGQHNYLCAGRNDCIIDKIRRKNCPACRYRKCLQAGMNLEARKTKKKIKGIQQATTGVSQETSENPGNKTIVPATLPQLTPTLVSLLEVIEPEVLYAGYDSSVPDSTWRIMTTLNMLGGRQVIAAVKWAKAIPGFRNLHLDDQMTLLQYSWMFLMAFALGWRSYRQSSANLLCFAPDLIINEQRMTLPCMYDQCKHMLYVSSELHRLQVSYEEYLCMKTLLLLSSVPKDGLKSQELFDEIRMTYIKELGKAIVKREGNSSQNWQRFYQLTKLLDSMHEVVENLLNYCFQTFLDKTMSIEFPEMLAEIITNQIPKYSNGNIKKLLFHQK

[4] = target: Glucocorticoid receptor (Homo sapiens) (UniProt P04150); assay: GR-EFC Redistribution (AID 451); settings: CHO-K1 GR-EFC translocation, beta-gal luminescence, 2 h; further: potency means the concentration at half of the fitted maximal effect
In short: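 Translocation of GR-ED fusion to nuclear EA restores b-gal, read by luminescence after 1 h room-temperature detection. Engineered CHO-K1 biosensor cells, 1,000/well, exposed 2 h at 37 C to titrations up to 46 uM final.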

[5] = target: Mitogen-activated protein kinase 10 (Mus musculus) (UniProt Q61831); assay: JNK3 AlphaScreen Assay (AID 530; active means well fitted curve in either direction with a large enough effect, not every such curve was filed as active;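 further: kinase came from lysate of stimulated human HepG2 cells; signal reports phosphorylation of biotinylated GST-cJun 1-79 at Ser73 with 10 µM ATP; on the % scale 0 is the no-effect control and ±100 the full control effect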); settings: JNK3 lysate, c-Jun phosphorylation; series mostly up to 57.1 µM
In short: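 Room-temperature AlphaScreen kinase assay; pre-activated HepG2 lysate as JNK3 source, biotin-GST-cJun(1-79) substrate, 10 uM ATP, compound 15 min preincubation.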

[6] = Confirmation and Secondary Assay for Modulators of Hemoglobin Beta Chain Splicing at IVS2 654 locus (AID 910; active means well fitted curve in the direction sought with a large enough effect; an effect the other way counts as inactive or inconclusive;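 further: HeLa cells stably carrying EGFP split by mutant beta-globin IVS2-654 intron; per-well total GFP intensity by laser scanning cytometry after 2-day treatment; % of control where 0% means no effect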); settings: HeLa EGFP-654 splicing reporter, GFP fluorescence, 48 h; series mostly up to 38.3 µM
In short: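 Readout: per-well total peak green fluorescence (488 nm ex, 500–520 nm em) from objects 5–250 µm, reflecting correct splicing of an EGFP-654 reporter. Compounds were applied for 2 days at 37 °C to overnight-plated HeLa EGFP-654 cells; controls were DMSO and 500 nM IVS2-654 PNA.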

[7] = Confirmation and Secondary Assay for Modulators of Hemoglobin Beta Chain Splicing at IVS2 705 locus (AID 930; active means well fitted curve in the direction sought with a large enough effect; an effect the other way counts as inactive or inconclusive;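 further: HeLa cells stably expressing the EGFP-705 splicing reporter; GFP fluorescence per well restored by corrected splicing of the IVS2-705 intron in EGFP; % of control where 0% means no effect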); settings: HeLa EGFP-705 splicing reporter, GFP fluorescence, 48 h; series mostly up to 38.3 µM
In short: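 HeLa EGFP-705 reporter; 500 cells/well, o/n 37C 5% CO2; cpd 2 d; 488 ex/500-520 em laser scan; total peak GFP intensity/well. Ref: 500 nM […] antisense PNA.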

[8] = qHTS Assay for Lipid Storage Modulators (AID 1519); settings: Drosophila S3 cells, BODIPY lipid droplet/cell ratio, laser cytometry, cells loaded with oleic acid; for activity change, negative = inhibition: at 57.5 µM (top of the series)
In short: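 Cells seeded at 5,000 per well were treated with compounds over a concentration series and loaded with oleic acid (400 uM, as added). Lipid droplet fluorescence (488 nm excitation, 500-530 nm channel) was read by laser-scanning cytometry and normalized to 20 uM Triacsin C.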

[9] = Primary qHTS for small molecule stabilizers of the endoplasmic reticulum resident proteome: Secreted ER Calcium Modulated Protein (SERCaMP) assay (AID 1508630; active means well fitted curve in the direction sought with a large enough effect; an effect the other way counts as inactive or inconclusive; further: on the % scale 0 is the no-effect control and ±100 the full control effect); settings: SH-SY5Y GLuc-SERCaMP (Gaussia luciferase released on ER calcium loss) secretion, thapsigargin, luminescence; series mostly up to 38.4 µM
In short: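 GLuc-SERCaMP-expressing SH-SY5Y cells, pretreated 16 h with compound, are challenged with thapsigargin to empty ER calcium stores; after 4 h, coelenterazine is added directly to the medium and luminescence is imaged.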

[10] = target: Cytochrome P450 1A2 (Homo sapiens) (UniProt P05177); assay: p450-cyp1a2 (AID 410); settings: recombinant CYP1A2, luciferin-ME demethylation, luminescence; series mostly up to 57 µM; further: potency means the concentration at half of the fitted maximal effect;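 on activity change, negative = inhibition: -100% = full effect of reference inhibitor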
Sequence of Cytochrome P450 1A2 (Homo sapiens) (P05177 whole entry, looked up): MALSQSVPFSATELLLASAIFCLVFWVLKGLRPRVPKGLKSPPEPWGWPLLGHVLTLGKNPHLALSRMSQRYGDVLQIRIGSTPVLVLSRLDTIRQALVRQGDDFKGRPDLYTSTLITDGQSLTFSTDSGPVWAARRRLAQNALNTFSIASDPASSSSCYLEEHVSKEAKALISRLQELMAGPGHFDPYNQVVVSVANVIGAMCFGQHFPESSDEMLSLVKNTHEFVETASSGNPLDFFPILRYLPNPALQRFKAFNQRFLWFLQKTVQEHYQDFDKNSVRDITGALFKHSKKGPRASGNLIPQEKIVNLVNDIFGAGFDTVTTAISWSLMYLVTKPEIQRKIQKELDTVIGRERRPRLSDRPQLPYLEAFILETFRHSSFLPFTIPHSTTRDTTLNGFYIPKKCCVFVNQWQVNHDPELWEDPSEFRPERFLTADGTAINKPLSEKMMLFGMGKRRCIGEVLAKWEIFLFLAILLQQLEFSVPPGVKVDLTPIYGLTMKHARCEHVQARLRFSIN
In short: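 Human CYP1A2 (20nM) demethylated Luciferin-ME at its Km (100uM) in 100mM KPO4. After 10 min compound preincubation, NADPH regeneration ran the reaction 60 min at room temperature. Luciferin was read by luminescence, normalized to 57 uM furafylline.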

[11] = target: 3',5'-cyclic-AMP phosphodiesterase 4B (Homo sapiens) (UniProt Q07343); assay: qHTS Assay for Inhibitors of PDE-IV (AID 607; active means well fitted activation curve with a large enough effect in the main read-out, with a control signal flat, not every such curve was filed as active; further: % of control where 0% means no effect); settings: HEK293 ACTOne CNG channel cells, membrane potential fluorescence; series mostly up to 22.9 µM
Sequence of 3',5'-cyclic-AMP phosphodiesterase 4B (Homo sapiens) (Q07343 whole entry, looked up): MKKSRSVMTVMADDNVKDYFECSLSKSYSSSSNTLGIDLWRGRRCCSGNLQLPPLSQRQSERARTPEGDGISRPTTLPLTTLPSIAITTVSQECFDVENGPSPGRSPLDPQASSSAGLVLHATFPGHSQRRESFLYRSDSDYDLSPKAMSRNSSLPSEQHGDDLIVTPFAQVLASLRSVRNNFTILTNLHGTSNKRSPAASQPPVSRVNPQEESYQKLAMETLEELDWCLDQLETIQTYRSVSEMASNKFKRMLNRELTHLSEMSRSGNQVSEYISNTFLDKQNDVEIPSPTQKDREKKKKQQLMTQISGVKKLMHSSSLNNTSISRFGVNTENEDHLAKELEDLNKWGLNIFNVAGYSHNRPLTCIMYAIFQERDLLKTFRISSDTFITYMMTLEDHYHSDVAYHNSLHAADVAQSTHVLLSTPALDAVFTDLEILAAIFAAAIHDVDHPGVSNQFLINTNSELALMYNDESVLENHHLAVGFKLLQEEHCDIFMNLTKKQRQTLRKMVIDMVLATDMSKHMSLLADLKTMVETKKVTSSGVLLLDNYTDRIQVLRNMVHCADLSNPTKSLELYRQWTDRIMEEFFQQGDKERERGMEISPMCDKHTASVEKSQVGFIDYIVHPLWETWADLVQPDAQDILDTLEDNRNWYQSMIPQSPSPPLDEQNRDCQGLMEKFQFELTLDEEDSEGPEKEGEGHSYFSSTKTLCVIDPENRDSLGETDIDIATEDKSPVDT
In short: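 Live HEK293 cells with a modified cyclic nucleotide-gated (CNG) channel report intracellular cAMP via membrane-potential dye fluorescence (ex 535/em 590 nm). Endogenous PDE-IV was targeted. Compounds were tested at up to 22.9 uM final; RO 20-1724 100 uM served as control.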

[12] = target: Cytochrome P450 3A4 (Homo sapiens) (UniProt P08684); assay: qHTS Assay for Activators of Cytochrome P450 3A4 (AID 885; active means well fitted curve in the direction sought with a large enough effect; an effect the other way counts as inactive or inconclusive; further: nearly all actives have a fitted effect of over 65% in size; further: potency means the concentration at half of the fitted maximal effect); settings: recombinant CYP3A4, Luciferin-PPXE luminescence, 60 min; series mostly up to 57.1 µM
Sequence of Cytochrome P450 3A4 (Homo sapiens) (P08684 whole entry, looked up): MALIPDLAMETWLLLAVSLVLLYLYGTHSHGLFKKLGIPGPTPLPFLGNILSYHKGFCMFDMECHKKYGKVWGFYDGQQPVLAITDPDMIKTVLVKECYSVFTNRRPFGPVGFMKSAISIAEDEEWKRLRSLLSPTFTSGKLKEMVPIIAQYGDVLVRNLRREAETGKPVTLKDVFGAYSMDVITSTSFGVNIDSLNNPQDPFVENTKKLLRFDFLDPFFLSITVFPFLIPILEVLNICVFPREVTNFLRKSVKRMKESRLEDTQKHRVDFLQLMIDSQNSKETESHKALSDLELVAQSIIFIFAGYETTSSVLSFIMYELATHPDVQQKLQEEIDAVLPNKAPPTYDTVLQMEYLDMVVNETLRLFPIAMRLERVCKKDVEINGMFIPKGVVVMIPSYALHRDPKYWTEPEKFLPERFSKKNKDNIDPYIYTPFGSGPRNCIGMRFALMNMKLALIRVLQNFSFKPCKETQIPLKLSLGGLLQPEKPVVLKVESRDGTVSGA
In short: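 Quantitative HTS format: compounds preincubated with 20nM human CYP3A4 and Luciferin-PPXE substrate at KM, reaction started by NADPH regeneration, stopped after 60 min, luciferase luminescence read 20 min later.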

[13] = NFAT Signaling Pathway (AID 444; active means well fitted curve in either direction with a large enough effect, not every such curve was filed as active;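 further: carbachol stimulus at about its EC50 of 1 µM final; on the % scale 0 is the no-effect control and ±100 the full control effect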); settings: Jurkat NFAT-bla M1, carbachol, beta-lactamase ratio, 5 h; at 7.69 µM (top of the series) unless noted
In short: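 Read-out: CCF4 FRET ratio (460 nm/530 nm) after 1 h RT dye loading, used for %activity and AC50 from titration series. Cells: Jurkat NFAT-β-lactamase/M1 line, treated with compound plus 1 uM carbachol for 5 h, 37 °C.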

[14] = target: Cytochrome P450 3A4 (Homo sapiens) (UniProt P08684); assay: qHTS Assay for Inhibitors and Substrates of Cytochrome P450 3A4 (AID 884; active means well fitted curve in the direction sought with a large enough effect; an effect the other way counts as inactive or inconclusive; further: nearly all actives have a fitted effect of over 50% in size; further: potency means the concentration at half of the fitted maximal effect); settings: recombinant CYP3A4, Luciferin-PPXE luminescence; series mostly up to 57.1 µM
In short: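 20 nM human CYP3A4 with 25 uM Luciferin-PPXE (at KM) in 200 mM KPO4, preincubated 10 min with compound; NADPH regeneration started a 60 min RT reaction. Luciferin detected by luminescence, normalized to 57 uM ketoconazole as full inhibition.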

[15] = target: Ubiquitin carboxyl-terminal hydrolase 1 (Homo sapiens) (UniProt O94782); assay: Inhibitors of USP1/UAF1: Pilot qHTS (AID 504865; active means well fitted curve in the direction sought with a large enough effect; an effect the other way counts as inactive or inconclusive;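 further: rhodamine fluorescence freed from ubiquitin-rhodamine substrate followed over time; top concentration of the series differs between compounds; on the % scale 0 is the no-effect control and ±100 the full control effect; nearly all actives have a fitted effect of over 35% in size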); settings: purified USP1/UAF1, Ub-rhodamine cleavage fluorescence; series mostly up to 54.9 µM
Sequence of Ubiquitin carboxyl-terminal hydrolase 1 (Homo sapiens) (O94782 whole entry, looked up): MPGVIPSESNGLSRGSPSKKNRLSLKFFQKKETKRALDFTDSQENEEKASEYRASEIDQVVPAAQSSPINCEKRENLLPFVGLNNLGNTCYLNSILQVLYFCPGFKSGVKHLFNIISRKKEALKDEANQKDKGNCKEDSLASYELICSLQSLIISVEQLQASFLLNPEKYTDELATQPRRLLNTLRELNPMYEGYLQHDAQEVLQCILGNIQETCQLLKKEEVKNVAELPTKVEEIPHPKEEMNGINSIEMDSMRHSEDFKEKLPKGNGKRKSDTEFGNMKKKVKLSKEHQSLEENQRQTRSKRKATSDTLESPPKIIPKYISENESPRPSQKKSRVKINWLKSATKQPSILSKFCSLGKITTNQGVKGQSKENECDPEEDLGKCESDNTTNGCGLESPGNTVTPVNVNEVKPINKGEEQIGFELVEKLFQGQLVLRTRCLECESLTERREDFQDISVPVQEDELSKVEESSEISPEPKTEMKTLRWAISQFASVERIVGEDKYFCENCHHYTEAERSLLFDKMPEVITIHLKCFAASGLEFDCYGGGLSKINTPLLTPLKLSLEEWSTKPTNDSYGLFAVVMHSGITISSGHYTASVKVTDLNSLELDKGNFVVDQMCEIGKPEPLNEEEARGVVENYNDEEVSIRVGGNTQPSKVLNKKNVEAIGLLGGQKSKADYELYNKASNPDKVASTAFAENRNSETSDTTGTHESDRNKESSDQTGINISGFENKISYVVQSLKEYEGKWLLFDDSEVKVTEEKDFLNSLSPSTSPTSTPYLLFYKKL
In short: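 In 50mM HEPES pH 7.8 containing 0.5mM EDTA, 1mM TCEP, 0.1 mg/ml BSA and 0.01% Tween-20, 1nM USP1/UAF1 is exposed to compound for 15 min, then Ub-Rho (150nM final) is added and fluorescence is read over time.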

[16] = qHTS Assay for Identification of Small Molecule Agonists for Hypoxia Response Element Signaling Pathway (AID 914; active means well fitted activation curve with a large enough effect in the signal ratio, with a control signal flat, not every such curve was filed as active; the % refers to the signal ratio; further: potency means the concentration at half of the fitted maximal effect); settings: ME-180 (cervical carcinoma) HRE-bla reporter, beta-lactamase ratio, CoCl2, 17 h; activation: stronger effect = higher value
In short: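 Read-out: CCF4 FRET ratio of 460nm to 530nm emission (excitation 405nm) after 2.5 hours at room temperature, taken from HRE-bla ME-180 cells that had been exposed to compound and EC50 CoCl2 for 17 hours.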

[17] = measured here: cell count channel max response
[18] = measured here: lipid channel max response

Cc1cccc(CNc2nc(-c3c(C)noc3C)nc3ccccc23)c1
inactive: Potency [1] > 11.4 µM | activity, negative = inhibition [2] -28.8% | Potency [3] > 46 µM | Potency [4] > 46 µM | Potency [5] | Potency [6] | outcome [7] | activity change, negative = inhibition [8] 11.8% | outcome [9]
-6.95%: max response [8, 17]
4.27%: max response [8, 18]

Cn1cccc1C(=O)N1CCC2(CCCN(C(c3ccccc3)c3ccccc3)C2)CC1
active: Potency [10] 12.6 µM
18.7%: max response [8, 18]
6.53%: max response [8, 17]
inactive: Potency [1] > 11.4 µM | activity, negative = inhibition [2] 6.33% | Potency [4] > 46 µM | Potency [5] | Potency [11] | Potency [12] | activity change, negative = inhibition [8] 4.95% | outcome [9]

c1cncc(CNc2nc(-c3ccc4c(c3)OCO4)nc3ccccc23)c1
18%: max response [8, 18]
10.1%: max response [8, 17]
active: Potency [10] 0.1 µM | Potency [14] 0.316 µM
inactive: Potency [1] > 11.4 µM | activity change, negative = inhibition [13] -3.4% | activity, negative = inhibition [2] -7.26% | Potency [3] > 46 µM | Potency [4] > 46 µM | Potency [5] | Potency [12] | Potency [6] | activity change, negative = inhibition [8] 6.87% | outcome [9]

COc1ccc(Oc2ncc3nc(-c4ccc(OC)cc4)c(=O)n(CCC#N)c3n2)cc1
21%: max response [8, 18]
17.2%: max response [8, 17]
inactive: Potency [1] > 11.4 µM | activity change, negative = inhibition [13] 7.68% | activity, negative = inhibition [2] 2.86% | Potency [3] > 9.22 µM | Potency [4] > 46 µM | Potency [5] | Potency [11] | activity change, negative = inhibition [8] -1.07% | outcome [9]

CN(C)C(=O)c1ccc(-c2nc(NCc3ccccc3)c3ccccc3n2)cc1
inactive: Potency [1] > 11.4 µM | activity change, negative = inhibition [13] 16% | activity, negative = inhibition [2] -21.7% | Potency [3] > 46 µM | Potency [4] > 46 µM | Potency [5] | Potency [12] | Potency [6] | outcome [7] | activity change, negative = inhibition [8] 10.9% | Potency [15] | outcome [9]
active: Potency [10] 15.8 µM
6.91%: max response [8, 17]
16.5%: max response [8, 18]

CN(C)C(=O)c1ccc(-c2nc(NCc3cccs3)c3ccccc3n2)cc1
15.6%: max response [8, 18]
active: Potency [10] 12.6 µM
0.768%: max response [8, 17]
inactive: Potency [1] > 11.4 µM | activity change, negative = inhibition [13] 28.9% | activity, negative = inhibition [2] -25% | Potency [3] > 46 µM | Potency [4] > 46 µM | Potency [5] | Potency [12] | Potency [6] | outcome [7] | activity change, negative = inhibition [8] 12.5% | outcome [9]

Cn1cccc1C(=O)N1CCC2(CCCN(C(=O)Nc3ccccc3)C2)CC1
28.5%: max response [8, 18]
14.7%: max response [8, 17]
inactive: Potency [1] > 11.4 µM | activity change, negative = inhibition [13] -22.5% | activity, negative = inhibition [2] 4.11% | Potency [4] > 46 µM | Potency [5] | Potency [11] | Potency [12] | activity change, negative = inhibition [8] 7.87% | outcome [9]

COc1ccc(NC(=O)N2CC[C@@]3(CCCN(C(=O)c4ccco4)C3)C2)cc1
12.5%: max response [8, 18]
inactive: Potency [1] > 11.4 µM | activity change, negative = inhibition [13] -7.9% | activity, negative = inhibition [2] 13.8% | Potency [4] > 46 µM | Potency [5] | Potency [11] | activity change, negative = inhibition [8] 2.86% | outcome [9]
9.78%: max response [8, 17]

COc1ccccc1CN1CCC2(CC1)CCN(S(C)(=O)=O)CC2
-18.2%: max response [8, 18]
inactive: Potency [1] > 11.4 µM | Potency [10] | activity change, negative = inhibition [13] -27.6% | activity, negative = inhibition [2] -4.05% | Potency [4] > 46 µM | Potency [5] | Potency [11] | activity change, negative = inhibition [8] -1.09% | outcome [9]
-18.8%: max response [8, 17]

COC(=O)N1CCC2(CC1)CN(c1ccc(-c3ccccc3)cc1)C2
-7.69%: max response [8, 17]
0.422%: max response [8, 18]
active: Potency [10] 1.26 µM | Potency [12] 3.16 µM
inactive: Potency [1] > 11.4 µM | activity change, negative = inhibition [13] 15.9% | activity, negative = inhibition [2] -8.46% | Potency [4] > 46 µM | Potency [5] | Potency [11] | Potency [14] | activity change, negative = inhibition [8] 5.19% | outcome [9]

CCNc1ncc2ncc(=O)n(C[C@H]3CCCO3)c2n1
inactive: Potency [1] > 11.4 µM | activity change, negative = inhibition [13] -20% | Potency [3] > 9.22 µM | Potency [4] > 46 µM | Potency [5] | activity change, negative = inhibition [8] 1.57% | outcome [9]
active: Potency [10] 10 µM
17.2%: max response [8, 18]
16.3%: max response [8, 17]

COc1ccccc1CNc1ncnc2ccc(-c3c(C)noc3C)cc12
inactive: Potency [1] > 11.4 µM | Potency [3] > 46 µM | Potency [4] > 46 µM | Potency [5] | Potency [12] | Potency [6] | outcome [7] | activity change, negative = inhibition [8] -5.34% | outcome [9]
-7.6%: max response [8, 18]
active: Potency [10] 7.94 µM | Potency [16] 1.26 µM
-3.01%: max response [8, 17]

COCC(=O)N1CCC2(CC1)CCN(c1ncccn1)CC2
17.5%: max response [8, 18]
11.8%: max response [8, 17]
inactive: Potency [1] > 11.4 µM | Potency [10] | activity change, negative = inhibition [13] 16.6% | activity, negative = inhibition [2] -0.157% | Potency [4] > 46 µM | Potency [5] | Potency [11] | activity change, negative = inhibition [8] 3.55% | outcome [9]
